Assay outcomes as filed in PubChem.
PfHsp40 rescue: compounds rescuing yeast from Plasmodium falciparum HSP40 toxicity; S. cerevisiae expressing PfHsp40, growth rescue, ATP luminescence; growth rescue, % at 12.5 µM; hit rate 0.68% among 340,000; AID 504582; in the data active = growth rescue above about 28%, passing the limit was not always enough;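 also: yeast W303a lacking pdr1 and pdr3 grown in galactose medium; growth measured after three days at 30 °C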
CCHFV vOTU inh: CCHFV vOTU protease inhibition; AID 651958; hit rate 0.55% among 370,000; Pep-AMC fluorescence; inhibition, % at 11.5 µM; in the data active = inhibition above about 30%
Sa ugtP lethal: compounds lethal to S. aureus RN4220 ugtP deletion mutant; hit rate 0.54% among 330,000; growth inhibition, % (test concentration not listed); OD600 growth, 16 h; in the data active = growth inhibition above about 68%
RN4220 kill: kills Staphylococcus aureus RN4220. S. aureus RN4220 growth, OD600, 16 h. inhibition, % (concentration not given with the values). hit rate 0.33% among 330,000. AID 1259311; in the data active = inhibition above about 85%
BJeLR lethal: BJeLR cell viability loss; hit rate 0.17% among 300,000; inhibition, % (concentration not given with the values); AID 1554; BJeLR (HRASV12) viability, CellTiter-Glo ATP luminescence, 48 h; in the data active = inhibition above about 50%
Large screens that a line does not name were inactive. Rows were chosen to be rich in hits. Some 1.6% of all compounds tested hit in one or more screens of this group.

COc1ccc(C(C)=NNC(=O)CNC(=O)CCc2ccccc2)c(OC)c1	none (no result: PfHsp40 rescue, CCHFV vOTU inh, BJeLR lethal)
Cc1cc(Nc2ccccc2)nn1C(=O)c1ccccc1	PfHsp40 rescue 239
Cc1cc(C)nc(SCc2cc(=O)c(OC(=O)c3ccc(S(=O)(=O)N4CCCC4)cc3)co2)n1	PfHsp40 rescue 130
Cc1cccc(CSC(Nc2ccc(F)cc2)=C(C#N)C#N)c1	Sa ugtP lethal 97, RN4220 kill 100
Cc1cc(/C=C2\SC(=S)NC2=O)c(C)n1-c1cccc(O)c1	PfHsp40 rescue 240
COc1cccc(C(=O)Nc2nnc(-c3ccc(Cl)cc3)o2)c1	Sa ugtP lethal 100, RN4220 kill 99
CN(C)S(=O)(=O)Oc1cccc(C(=O)Nc2ccc(Cl)cc2)c1	PfHsp40 rescue 353
CCCCNC(=O)Cn1nc(Cc2ccncc2)c2ccccc2c1=O	none
O=[N+]([O-])c1cc(Cl)cc(/C=N/Nc2nc3ccccc3s2)c1O	none (no result: Sa ugtP lethal, RN4220 kill)
Cn1cnc2c(NN=Cc3cccs3)ncnc21	none (no result: PfHsp40 rescue, CCHFV vOTU inh, BJeLR lethal)
COc1cc(OC)cc(-c2sc3ccc(OC)cc3c2C#CC2(N)CCCCC2)c1	PfHsp40 rescue 34 (no result: Sa ugtP lethal, RN4220 kill, BJeLR lethal)
Cc1nonc1C(=O)NN=Cc1ccc([N+](=O)[O-])o1	none (no result: PfHsp40 rescue, CCHFV vOTU inh, BJeLR lethal)
CC1CN(C(C)CO)C(=O)c2cc(NC(=O)C3CCCCC3)ccc2OC1CN(C)S(C)(=O)=O (stereo not drawn)	none (no result: PfHsp40 rescue, CCHFV vOTU inh, BJeLR lethal)
COc1ccc(OC)c(/C=C(\NC(=O)c2ccccc2)C(=O)NN=Cc2ccc(C)s2)c1	none (no result: PfHsp40 rescue, CCHFV vOTU inh, BJeLR lethal)
CC(=NNC(=O)C(C)Sc1ccccc1)C(C)(C)C (stereo not drawn)	none (no result: PfHsp40 rescue, CCHFV vOTU inh, BJeLR lethal)
COC(=O)c1cc(CNC(=O)c2ccccc2Cl)ccc1OC	PfHsp40 rescue 47.3
CCC(C(=O)O)n1cnc2scc(-c3ccc(C)c(C)c3)c2c1=O (stereo not drawn)	none
O=C(O)CSc1nc(-c2ccc(Cl)cc2)nc2c1oc1ccccc12	PfHsp40 rescue 348
O=C(COc1ccccc1)Nc1nnc(-c2ccc(Cl)cc2)o1	none
CC(=NNC(=O)c1ccc2c(c1)OCO2)c1ccc(NC(=O)c2ccc(F)cc2)cc1	none (no result: PfHsp40 rescue, CCHFV vOTU inh, BJeLR lethal)
Nc1nc(-c2ccco2)c(-c2ccco2)s1	none
O=[N+]([O-])c1ccccc1S(=O)(=O)NC1CC2CCC1C2 (stereo not drawn)	none
O=C(COc1ccc(Cl)cc1)Nc1nnc(-c2ccc3c(c2)CCCC3)o1	Sa ugtP lethal 96, RN4220 kill 100
O=[N+]([O-])c1ccc(O)c(C=NNc2ccc(S(=O)(=O)O)cc2)c1	RN4220 kill 89 (no result: BJeLR lethal)
CC(=NNC(=O)c1cccc(N2CCCC2=O)c1)c1ccc(N)cc1	none (no result: PfHsp40 rescue, CCHFV vOTU inh, BJeLR lethal)
O=C(Cn1nc(Cc2ccncc2)c2ccccc2c1=O)N1CCc2ccccc2C1	CCHFV vOTU inh 66 (no result: BJeLR lethal)
Cc1cccc(C(=O)NNC(=O)c2ccccc2)c1	none
COc1ccc(S(=O)(=O)NC2CC3CCC2C3)cc1 (stereo not drawn)	PfHsp40 rescue 95
CCN(CC)S(=O)(=O)c1ccc(NC(=S)NC(=O)CC(C)C)cc1	Sa ugtP lethal 89
C=CCOc1c(Br)cc(C=NNC(=O)Cc2ccc(C(F)(F)F)cc2[N+](=O)[O-])cc1OC	none (no result: PfHsp40 rescue, CCHFV vOTU inh, BJeLR lethal)
Cc1cc(C)c2[nH]c(O)c(N=Nc3ccc(C(=O)O)cc3)c2c1	Sa ugtP lethal 85, RN4220 kill 90
CC(C)(C)c1ccc(-n2nc(C(N)=O)c(O)cc2=O)cc1	none
c1ccc2nc(-c3nc4ccccc4o3)ccc2c1	BJeLR lethal 53
O=C(NC(=S)Nc1ccc(CN2CCCCC2)cc1)c1ccco1	PfHsp40 rescue 128
O=[N+]([O-])c1ccc(O)c(C=Nc2ccc3c(c2)OCCO3)c1	RN4220 kill 92
O=C(c1ccc2c3n(nc2c1)-c1ccccc1CO3)N1CCOCC1	BJeLR lethal 57 (no result: CCHFV vOTU inh, Sa ugtP lethal, RN4220 kill)
O=c1[nH]c(=O)n(C2CC(O)C(CO)O2)cc1F (stereo not drawn)	Sa ugtP lethal 99, RN4220 kill 99 (no result: PfHsp40 rescue, CCHFV vOTU inh, BJeLR lethal)
O=C1C2C(C(=O)N1N=Cc1cc([N+](=O)[O-])ccc1O)C1C=CC2C12CC2 (stereo not drawn)	RN4220 kill 93 (no result: PfHsp40 rescue, CCHFV vOTU inh, BJeLR lethal)
O=C(CCN1CCOCC1)N/N=C/c1cc(Br)cc(Br)c1O	PfHsp40 rescue 40 (no result: Sa ugtP lethal, RN4220 kill)
CCOC(=O)O[C@]1(C(=O)COC(=O)CC)CCC2C3CCC4=CC(=O)C=C[C@]4(C)C3C(O)C[C@@]21C (stereo partly drawn)	none (no result: PfHsp40 rescue, CCHFV vOTU inh, BJeLR lethal)
